Source: PubChem
DUSP3 inh = blocks human VHR1 dual specificity phosphatase; recombinant VHR phosphatase, pNPP absorbance; inhibition, % at 13.3 µM; AID 1654; 0.52% of 290,000 active; in the data active = inhibition above about 50%
BioA inh = BioA (M. tuberculosis) enzyme inhibition | purified M. tuberculosis BioA enzyme, plate reader | inhibition, % at 9.99 µM | 0.096% of 360,000 active | AID 602481; in the data active = inhibition above about 40%
Y pestis TopoI = blocks Yersinia pestis topoisomerase I activity | 0.064% of 360,000 active | activity, % at 10 µM | Y. pestis Topo-I cleavage product accumulation, plate reader; in the data active = activity above about 50%, passing the limit was not always enough
PfHsp40 rescue = compounds rescuing yeast from Plasmodium falciparum HSP40 toxicity; growth rescue, % at 12.5 µM; 0.68% of 340,000 active; S. cerevisiae expressing PfHsp40, growth rescue, ATP luminescence; AID 504582; in the data active = growth rescue above about 28%, passing the limit was not always enough;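 also: yeast W303a lacking pdr1 and pdr3 grown in galactose medium; growth measured after three days at 30 °C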
TcdB GH inh = TcdB glycohydrolase inhibition; P18177; TcdB glycohydrolase enzymatic assay, plate reader; inhibition, % at 9.99 µM; 0.24% of 350,000 active; AID 652162; in the data active = inhibition above about 10%
BH1578 lux ind = quorum light induction in luxS cqsA deficient V. cholerae; activation, % at 18.7 µM; V. cholerae BH1578 lux reporter, luminescence, 6 h; 0.16% of 350,000 active; in the data active = activation mostly above about 9.7%, no sharp cut-off
* = called active by the depositor. Compounds with a hit are over-represented: about 1.2% of the library has one in this group of screens.

CC(=O)c1cccc(NC(=O)N2CCCC2C(=O)Nc2ccc3c(c2)OCO3)c1 (stereo not drawn) was read as DUSP3 inh 57*, Y pestis TopoI -5, PfHsp40 rescue 0, TcdB GH inh 0 and BH1578 lux ind 1.
Cc1ccc(C2C(C(=O)c3cc4ccccc4o3)=C(O)C(=O)N2c2cc(C)on2)cc1 (stereo not drawn) was read as DUSP3 inh 12, BioA inh -1, Y pestis TopoI 85*, PfHsp40 rescue 1, TcdB GH inh 3 and BH1578 lux ind inactive.
For Cc1cc(C(=O)CSc2nnnn2-c2ccc(O)cc2)c(C)n1Cc1ccc2c(c1)OCO2 the results were DUSP3 inh 0, BioA inh -1, Y pestis TopoI -2, PfHsp40 rescue 2 and BH1578 lux ind 0.
`Cc1onc(-c2ccccc2)c1C(=O)NC(=S)NNC(=O)c1ccncc1` gave DUSP3 inh -1, BioA inh 1, Y pestis TopoI -4, PfHsp40 rescue 2, TcdB GH inh 1 and BH1578 lux ind 0.
Screening COc1cccc(Nc2c(Nc3cccc(OC)c3)c(=O)c2=O)c1 returned DUSP3 inh 59*, BioA inh -1, Y pestis TopoI 4, PfHsp40 rescue -1, TcdB GH inh 1 and BH1578 lux ind -1.
`ONC(=Nc1ccccc1)C(=Nc1ccccc1)NO` gave DUSP3 inh 57*, BioA inh -2, Y pestis TopoI 3, PfHsp40 rescue 1 and BH1578 lux ind 2.
`C/C(=N\NC(=O)c1ccc(O)cc1)c1ccc(N2CCOCC2)cc1` gave DUSP3 inh 22, Y pestis TopoI 14, PfHsp40 rescue -1, TcdB GH inh -1 and BH1578 lux ind 0.
For O=C(O)c1ccc(C(=O)Nc2cccc3ccccc23)c(C(=O)O)c1 the results were DUSP3 inh -1, BioA inh 8, Y pestis TopoI -5, PfHsp40 rescue inconclusive, TcdB GH inh 2 and BH1578 lux ind 225*.
COCCCn1c(C)nnc1SCC(=O)Nc1cccc(C)c1 was read as DUSP3 inh 60*, BioA inh -2, Y pestis TopoI 1, PfHsp40 rescue 0, TcdB GH inh 1 and BH1578 lux ind inactive.
Cc1ccc(CN=c2c([N+](=O)[O-])nn(-c3ccc(Cl)cc3)n2O)cc1 was read as DUSP3 inh -14, BioA inh 0, Y pestis TopoI -2, PfHsp40 rescue 52*, TcdB GH inh -2 and BH1578 lux ind inactive.
`COc1ccc(S(=O)(=O)N2CCCCC2)cc1NC(=O)CCCOc1ccccc1` gave BioA inh -1, Y pestis TopoI 16, PfHsp40 rescue 1, TcdB GH inh 0 and BH1578 lux ind 3.
Screening COc1ccc(C=O)cc1Cn1ccnc1 returned DUSP3 inh 15, BioA inh 3, Y pestis TopoI -2, PfHsp40 rescue 1, TcdB GH inh 0 and BH1578 lux ind 0.
For CN(C)CCN(C(=O)c1cccc(N2C(=O)CCC2=O)c1)c1nc2ccc(Br)cc2s1 the results were DUSP3 inh 10, BioA inh 2, Y pestis TopoI -1, PfHsp40 rescue -1, TcdB GH inh 2 and BH1578 lux ind inactive.
`Cc1ccc(-c2c(C(=O)N/N=C/c3ccc4c(c3)OCO4)nnn2-c2nonc2N)cc1` gave DUSP3 inh 20, BioA inh -2, Y pestis TopoI 58*, PfHsp40 rescue 1, TcdB GH inh 1 and BH1578 lux ind -5.
`Cc1cccc(C(=O)N(Cc2nc3ccccc3c(=O)[nH]2)C2CCCCC2)c1` gave DUSP3 inh 52*, Y pestis TopoI 54*, PfHsp40 rescue 1, TcdB GH inh 2 and BH1578 lux ind -1.
For O=C(NCC(=O)N1CCN(Cc2ccccc2)CC1)c1ccc(Cl)cc1 the results were DUSP3 inh 57*, BioA inh 2, Y pestis TopoI 12, PfHsp40 rescue -1, TcdB GH inh -1 and BH1578 lux ind -1.
For COc1ccc(C(=O)Nc2ccc(OCC(=O)N3CCOCC3)cc2)c(OC)c1OC the results were DUSP3 inh 57*, BioA inh -6, Y pestis TopoI 0, PfHsp40 rescue 0, TcdB GH inh 1 and BH1578 lux ind 0.
`CN(C)c1nc(SCc2ccccc2Cl)nc2c1CCCC2` gave DUSP3 inh 3, BioA inh 0, Y pestis TopoI 1, PfHsp40 rescue 155* and BH1578 lux ind inactive.
`CCOC(CCNC(=O)c1cn(CCOC)c(=O)c2c1c1ccccc1n2C)OCC` gave DUSP3 inh -19, BioA inh -1, Y pestis TopoI -7, PfHsp40 rescue 1, TcdB GH inh 21* and BH1578 lux ind 0.
Screening Cc1ccccc1/C=N/Nc1ccnc2cc(Cl)ccc12 returned DUSP3 inh 7, BioA inh 3, Y pestis TopoI -21, PfHsp40 rescue 1, TcdB GH inh 1 and BH1578 lux ind -3.
COc1ccc(CNC(=O)Cn2cccc2C(=O)c2ccccc2)cc1 was read as DUSP3 inh -4, BioA inh -1, Y pestis TopoI 5, PfHsp40 rescue -1, TcdB GH inh 0 and BH1578 lux ind inactive.
O=C(COc1ccccc1)Nc1nccs1 was read as DUSP3 inh 13, BioA inh 0, Y pestis TopoI 3, PfHsp40 rescue 57*, TcdB GH inh 1 and BH1578 lux ind inactive.
Screening C=CCn1c(=O)c(C(=O)NCc2ccc(Cl)cc2)c(O)c2ccccc21 returned DUSP3 inh 35, BioA inh -2, Y pestis TopoI 1, PfHsp40 rescue 1, TcdB GH inh 1 and BH1578 lux ind -1.
Nc1nonc1C(=O)NCCN=Cc1ccccc1O was read as DUSP3 inh 16, BioA inh -1, Y pestis TopoI -13 and PfHsp40 rescue -1.
COc1ccccc1C(C[N+](=O)[O-])c1c[nH]c2ccccc12 (stereo not drawn) was read as DUSP3 inh -13, Y pestis TopoI 9, PfHsp40 rescue 0, TcdB GH inh -3 and BH1578 lux ind inactive.
Oc1ccc(Cl)cc1Cc1cc(Cl)ccc1O was read as DUSP3 inh 9, BioA inh 4, Y pestis TopoI -16, PfHsp40 rescue 234*, TcdB GH inh 3 and BH1578 lux ind inactive.
Screening CCOC(=O)C(C(=O)OCC)C(=O)c1cc(OC)c(OC)c(OC)c1 returned DUSP3 inh 52*, BioA inh -1, Y pestis TopoI 2, PfHsp40 rescue -1 and BH1578 lux ind inactive.
`COc1ccc(C(NC(=O)CC(C)C)c2c(O)ccc3ccccc23)cc1` (stereo not drawn) gave DUSP3 inh 20, BioA inh 0, Y pestis TopoI -1, PfHsp40 rescue 33*, TcdB GH inh 1 and BH1578 lux ind 0.
Screening Nc1nonc1-n1nnc(C(=O)N/N=C/c2cccc(F)c2)c1CN1CCCC1 returned BioA inh -1, Y pestis TopoI 2, PfHsp40 rescue -1, TcdB GH inh 0 and BH1578 lux ind 28*.
`O=C(O)COc1ccc(Nc2ccccc2)cc1` gave DUSP3 inh 9, Y pestis TopoI -1, PfHsp40 rescue -1, TcdB GH inh 6 and BH1578 lux ind -1.
For O=c1oc2ccc3ccccc3c2c2c1SC(C(F)(F)F)C2 (stereo not drawn) the results were DUSP3 inh 23, BioA inh -1, Y pestis TopoI 1, PfHsp40 rescue 0 and BH1578 lux ind 1.
